NSD2 inh: blocks human NSD2 histone methyltransferase activity | O96028 | NSD2-SET H3K36me1 DELFIA fluorescence, biochemical | inhibition, % at 12.5 µM | actives 0.07% (n = 44,000) | AID 624260; in the data active = inhibition above about 54%, passing the limit was not always enough;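 also: inhibitors reduce the monomethyl H3K36 fluorescence signal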
Numbers without * were called inactive. Many of the other results were omitted from the sample, so hits are more common in it than they were.

SMILES | NSD2 inh
O=C(c1noc2c1CCCC2)N(C1CCCCC1)C1CCCCC1 | 7.8
C=CCN(C(=O)c1cc2cc3cc(OC)ccc3nc2s1)c1ccccc1 | 4.3
C[C@@]12C[C@]3(O)O[C@H](O1)C1(COC(=O)c4ccccc4)[C@H]3C[C@@]12O[C@@H]1O[C@H](COC(=O)c2ccccc2)[C@@H](O)[C@H](O)[C@H]1O | -0.4
COc1ccc2c(c1)O[C@@H]1COc3cc4c(cc3[C@]1(O)C2=O)OCO4 | 2.7
O=C(NCCNC(=O)c1cc2ccccc2cc1O)c1cc2ccccc2cc1O | 0.8
CC1OC(OC2C(CO)OC(OC(=O)[C@]34CCC(C)(C)CC3C3=CCC5[C@@]6(C)CC[C@H](OC7OC(C)C(OC8OCC(O)(COC9OCC(O)C(OC%10OCC(OC%11OCC(O)(CO)C%11O)C(O)C%10O)C9O)C8O)C(O)C7O)C(C)(C)C6CC[C@@]5(C)[C@]3(C)CC4)C(O)C2O)C(O)C(O)C1O (stereo partly specified) | 1.7
CSc1n[nH]c(=O)c2cc(C)nn12 | 2.1
CC(=O)N(Cc1ccc(C(C)C)cc1)c1ccc2oc(-c3ccccc3)nc2c1 | -7.3
O=C(c1ccc2nsnc2c1)N(Cc1ccccn1)Cc1ccccn1 | 4.8
O=c1c(O[C@@H]2OC[C@H](O)[C@H](O)[C@H]2O)c(-c2ccc(O)cc2)oc2cc(O)cc(O)c12 | 72.0*
CCC(Sc1nnc2sc3ccccc3n12)C(=O)O (stereo unspecified) | 0.3
O=C1C=C(NCCc2ccccc2)CC(c2ccco2)C1 (stereo unspecified) | 13.3
Cc1ccc(C(C)C)c(OCC(=O)/C=C2\Sc3ccccc3N2C)c1 | -9.0
COc1ccc(Cl)cc1NC1=NC2CS(=O)(=O)CC2S1 (stereo unspecified) | 15.6
C[C@H]1C(=O)N2c3ccccc3[C@@]3(O)C[C@@H]4C(=O)N[C@@](C)(c5nc6ccccc6c(=O)n54)N1[C@@H]23 | -7.3

Screening results deposited in PubChem BioAssay by Broad Institute.
